In PubChem BioAssay (EPA / NIEHS):
Records with an inconclusive call do not appear. Some compounds were tested as several samples or in several runs, with calls that do not always agree. Calls of active or inactive are those of the source. How the source made its calls, unless noted: active means hit-call score of the fitted dose curve at least 0.9, where 1 is the maximum; inconclusive means response in the unintended direction; inactive means score below 0.9.

read-out: not listed separately; test: CEETOX_H295R_MTT_cell_viability: Viability Assessment in the CeeTox HT-H295R MTT Assay (AID 2283718; active means hit-call score of the fitted dose curve at least 0.9, where 1 is the maximum; inactive means score below 0.9)
Method in brief: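 Human H295R adrenal cells, prestimulated 48 h with 10 uM forskolin, were exposed 48 h to chemicals in 0.1% DMSO. Viability was measured in the same wells by MTT (0.5 mg/ml, 4 h, 37 C), absorbance 570/650 nm, as percent of controls.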

| Structure (SMILES) | outcome |
| --- | --- |
| CCCc1ccc(O)cc1 | inactive |
| CCCCCC1C(=O)CCC1CC(=O)OC (stereo unspecified) | inactive |
| CC(C)(C)c1cccc(O)c1 | inactive |
| O=C(OCc1ccccc1)c1ccccc1O | inactive |

molecular target: Luciferin 4-monooxygenase (Photinus pyralis) (UniProt P08659); test: CCTE_Simmons_QuantiLum_inhib_2: CCTE's Firefly Luciferase Inhibition Assay, Simmons Lab (AID 2283767);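 on AC50: potency for inhibitors that lower luciferase luminescence relative to DMSO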
Method in brief: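 Eight test concentrations, 5 nM up to 87.5 uM final, preincubated 30min at 37C in the dark with purified luciferase (0.5% DMSO final). Detection reagent (150uM D-luciferin, 147uM dATP, 75uM CoA, pH 7.8) injected per well before kinetic luminescence read; three replicates.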

Luciferin 4-monooxygenase (Photinus pyralis), sequence (P08659 whole entry, looked up): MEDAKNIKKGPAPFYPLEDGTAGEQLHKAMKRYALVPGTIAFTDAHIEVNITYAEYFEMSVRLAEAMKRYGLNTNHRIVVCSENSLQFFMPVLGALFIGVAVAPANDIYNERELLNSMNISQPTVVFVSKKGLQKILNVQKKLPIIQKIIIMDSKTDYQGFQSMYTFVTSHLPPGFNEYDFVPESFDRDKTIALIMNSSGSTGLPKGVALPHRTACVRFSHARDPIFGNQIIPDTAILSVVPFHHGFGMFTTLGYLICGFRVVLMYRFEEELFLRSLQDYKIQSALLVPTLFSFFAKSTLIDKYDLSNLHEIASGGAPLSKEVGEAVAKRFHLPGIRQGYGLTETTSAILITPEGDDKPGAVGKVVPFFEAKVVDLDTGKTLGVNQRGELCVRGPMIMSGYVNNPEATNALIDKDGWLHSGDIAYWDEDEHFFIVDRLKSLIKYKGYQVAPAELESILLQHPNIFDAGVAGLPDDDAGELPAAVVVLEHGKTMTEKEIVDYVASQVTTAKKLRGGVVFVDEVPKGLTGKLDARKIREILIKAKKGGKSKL

| Structure (SMILES) | AC50 | outcome |
| --- | --- | --- |
| CN1CCc2cccc3c2[C@H]1Cc1ccc(O)c(O)c1-3 | 12.5 µM (active) |  |
| CCCCCCOc1ccc(O)cc1 | 53.8 µM (active) |  |
| O=Cc1ccccc1O |  | inactive |
| CCCc1ccc(O)cc1 |  | inactive |
| CN(C)C(=O)Nc1ccccc1 |  | inactive |
| CCCCCCCCCCCCOCCOS(=O)(=O)O |  | inactive |
| CCCCCCCCCCCCS |  | inactive |
| O=C(O)C1=NN(c2ccc(S(=O)(=O)O)cc2)C(=O)C1 |  | inactive |
| O=c1cc[nH]cc1 |  | inactive |
| CC1=CCC(=C(C)C)CC1 |  | inactive |
| CC(=O)Nc1cc(S(=O)(=O)O)cc2cc(S(=O)(=O)O)c(N=Nc3ccccc3)c(O)c12 | 21.2 µM (active) |  |
| CC(C)(C)c1cccc(O)c1 |  | inactive |
| [O-]/[N+](=N\O)c1ccccc1 | 31.7 µM (active) |  |
| NC(N)=S | 10.4 µM (active) | inactive |
| c1ccc2scnc2c1 | 31.7 µM (active) | inactive |
| COc1ccccc1O |  | inactive |
| CCCc1ccc(N)cc1 |  | inactive |
| CCC(C)(C)C1CCC(=O)CC1 |  | inactive |
| Cc1cccc(O)c1 |  | inactive |
| O=c1cc(-c2ccc(O)cc2)oc2cc(O)cc(O)c12 | 7.35 µM (active) |  |
| CCCCC/C=C\C=C\C(=O)OCC |  | inactive |
| CCc1cccc(O)c1 | 55.2 µM (active) |  |
| CCCCCCCCOC(=O)c1ccc(O)cc1 |  | inactive |
| O=C1OC2(c3ccc(O)cc3Oc3cc(O)ccc32)c2ccccc21 |  | inactive |
| O=C(O)CS |  | inactive |
